# Test results taken from PubChem BioAssay AID1986 (Sanford-Burnham Center for Chemical Genomics, 2009).
# Screen size: about 290,000 compounds; about 890 (0.31%) were called active. Cut-off read from the data, not from the text of the source: active = inhibition mostly above about 52% (no sharp cut-off); inactive = mostly below about 76%. What follows is part of a selection rich in actives, with near analogues and random picks from the rest.
# Test: cell-free HIV fusion peptide-binding blockers – biochemical, uHTS, fluorescence dequenching, primary screen (AID 1986)
# Settings: 30 min, stronger effect = higher value
# [1] = measured here: repeat confirmation average inhibition, at 18.6 µM
SMILES,inhibition (at 20 µM),inhibition [1]
Cc1cc(C)cc(N(C(C)C(=O)N2CCCC2)S(C)(=O)=O)c1 (configuration not stated),2.9% (inactive),
Oc1ccc2nnc3c(Br)cnn3c2c1,82.2% (active),59.6%
Cc1c(C#N)c(O)[nH]c(=O)c1N=Nc1ccc(S(N)(=O)=O)cc1,12% (inactive),
CCCCN(C)CCNC(=O)CN1C(=O)CSc2ccc(S(=O)(=O)N3CCOCC3)cc21,1% (inactive),
COC(=O)c1ccccc1NC(=O)COC(=O)[C@H](C)NC(N)=O,-2.5% (inactive),
CC12CC3CC(C)(C1)CC(C(=O)NC1=NCCS1)(C3)C2,-1.5% (inactive),
CC(=O)Oc1ccc2c(c1)O/C(=C\c1ccncc1)C2=O,106% (active),53%
O=C1N=C(N2CCN(c3ccccc3)CC2)S/C1=C/c1ccco1,-1.8% (inactive),
Cc1coc2cc3oc(=O)c(CCC(=O)N4CCC(C(=O)O)(c5ccccc5)CC4)c(C)c3cc12,3.7% (inactive),
Cc1ccc(C)n1C(Cc1ccccc1)C(=O)O (configuration not stated),67.3% (active),
O=C(O)CN1C(=O)/C(=C\c2ccccc2OCc2ccc(Cl)cc2)SC1=S,45.9% (inactive),
N#CC(c1ccccc1)C1CCN(Cc2ccccc2)CC1 (configuration not stated),0.8% (inactive),
O=C1/C(=C/c2ccco2)Oc2c1ccc(O)c2CN1CCCCC1,58.1% (active),
CCOC(=O)c1ccc(N2C(=O)c3n[nH]c(-c4ccco4)c3C2c2ccc([N+](=O)[O-])cc2)cc1 (configuration not stated),60.1% (active),
O=C(CSc1nc2ccccc2c(=O)n1Cc1ccco1)N1CCN(c2ccccc2)CC1,-4.4% (inactive),
O=c1/c(=C/c2ccccn2)sc2nc3ccccc3n12,-0.5% (inactive),
Clc1ccc(-c2cnn3c(-c4ccncc4)ccnc23)cc1,-1.1% (inactive),
Cc1cc(C)n2nc(C(=O)N3CCOCC3)nc2n1,-0.9% (inactive),
Cc1ccc(C)c2[nH]c(=O)c(CN(Cc3cccs3)C(=S)NCc3ccco3)cc12,16.7% (inactive),
Cc1ccc(C(=O)O)cc1-c1ccc(/C=C2\SC(=O)N(CC(=O)Nc3ccccc3)C2=O)o1,59.6% (active),
COc1ccc2c(/C=C/c3cc[n+](C)cc3)c[nH]c2c1,6.5% (inactive),
Cc1ccc(S(=O)(=O)NC(=O)c2ccc(Br)o2)c(C)c1,-0.8% (inactive),
Cc1nn(C)cc1CNC(=O)c1cccc(F)c1,-1.7% (inactive),
CN(C)c1ccc(/C=N/N(CCO)C2=NS(=O)(=O)c3ccccc32)cc1,159% (inactive),

SMILES,inhibition (at 20 µM),inhibition [1]
O=C(Nc1nc(-c2ccco2)c(-c2ccco2)s1)C1CC(=O)N(c2ccc3c(c2)OCCO3)C1 (configuration not stated),59.5% (active),
CC(=O)c1ccc(-n2nnnc2SCC(=O)Nc2sc(C)c(C)c2C#N)cc1,6.6% (inactive),
CC(CCc1ccccc1)NC(=O)CSc1cccc[n+]1[O-] (configuration not stated),2.5% (inactive),
Cc1cccc(N=Nc2c(O)[nH]c3ccc(Br)cc23)c1,13.9% (inactive),
COc1ccc(O)c(/C=C2/SC(=S)N(Cc3ccccc3)C2=O)c1,68.8% (active),51%
CCOC(=O)/C(=C/C1=CC(=C/N(C)C)/C(=O)O1)C(C)=O,59.4% (active),65.4%
CCN(CC)c1ccc(/C=N/n2c(C)nc3ccccc3c2=O)cc1,-0.4% (inactive),
COc1cccc(OC)c1C(=O)Oc1ccc2c(c1)O/C(=C\c1ccncc1)C2=O,3.9% (inactive),
Cc1cc(N2C(=O)C(O)=C(C(=O)c3ccco3)C2c2ccc([N+](=O)[O-])cc2)no1 (configuration not stated),1.4% (inactive),
Cc1ccc2nc(/C(C#N)=C\c3ccc(N4CCOCC4)o3)[nH]c2c1,28% (inactive),
CC1CCN(S(=O)C23CC4CC(CC(C4)C2)C3)CC1 (configuration not stated),1.3% (inactive),
COc1ccc(CCNC(=O)C2CCC(=O)N(CC3CCCCC3)C2)cc1 (configuration not stated),0.4% (inactive),
O=C(NCC1(c2ccccc2)CCCC1)c1cccc(Br)c1,-2.2% (inactive),
CO/N=C(\c1nonc1N)N1CCN(c2ccc(Cl)cc2[N+](=O)[O-])CC1,-0.3% (inactive),
Cc1cccc2c(N=O)c(O)[nH]c12,17.9% (inactive),
Cn1c(N=Nc2ccc(N3CCOCC3)cc2)[n+](C)c2ccccc21,-4.1% (inactive),
Cc1ccc(Cl)cc1N1CCN(S(=O)(=O)c2ccc3c(c2)NC(=O)C(C)C(=O)N3)CC1 (configuration not stated),1.3% (inactive),
COc1ccc(CNC(=O)Cn2nc(C(F)(F)F)cc2C)cc1,-0.1% (inactive),
O=C(/C=C/c1ccccc1)Nc1cccnc1Cl,-1.1% (inactive),
CCC(C)NC(=O)COC(=O)c1cccnc1Nc1ccccc1F (configuration not stated),0.1% (inactive),
O=C(O)CCn1c(=O)n(CCC(=O)O)c(=O)n(CCC(=O)O)c1=O,0.1% (inactive),
O=[N+]([O-])c1nn(-c2ccc3c(c2)OCCO3)n(O)c1=NCc1ccc(F)cc1,-3.5% (inactive),
CCCCNC(=O)CNC(=S)N(Cc1ccc(C)cc1)Cc1ccco1,2.5% (inactive),
Cc1ccc(S(=O)(=O)N/N=C/c2cc([N+](=O)[O-])ccc2O)cc1[N+](=O)[O-],17.1% (inactive),

SMILES,inhibition (at 20 µM),inhibition [1]
CCOC(=O)N1CCN(C(=O)C2CCN(S(=O)(=O)c3c(C)cc(C)cc3C)CC2)CC1,-1.7% (inactive),
COC(=O)/C=c1/sc2nc3ccccc3n2c1=O,6.3% (inactive),
CC(C)CC1=C/C(=C/c2ccc(-c3ccccc3)o2)C(=O)O1,51.7% (active),
Cc1cc(CSc2ccccc2)ccc1NC(=O)c1ccc(Cl)c([N+](=O)[O-])c1,1.8% (inactive),
Cc1cccn2c(=O)c(C=Nc3ccccc3)c(NCCO)nc12,0.3% (inactive),
C/C(CC(=O)Nc1ccc(Cl)c(C(F)(F)F)c1)=N\NC(=O)c1cccc(O)c1,4.2% (inactive),
CC(C)=C1C(=O)NN(c2cccc(Cl)c2)C1=O,60% (inactive),0.7%
O=C(O)c1cc(-c2ccco2)nc2ccccc12,0.1% (inactive),
O=C(CCl)Nc1ccc(N=Nc2ccccc2)cc1,-2.8% (inactive),
COc1cc2c(cc1NC(=O)CSc1ccc(C)cc1)oc1ccccc12,0.2% (inactive),
Cc1ccc(/C=C(\C#N)C(=O)NCC2CCCO2)o1 (configuration not stated),0.2% (inactive),
Cc1ccc2c(CN3C(=O)NC(C)(c4ccc5c(c4)OCO5)C3=O)cc(=O)oc2c1 (configuration not stated),3.8% (inactive),
O=C(O)C1Nc2c(Cl)cc(Cl)cc2C2C=CCC12 (configuration not stated),80.1% (active),
CCOCCCNC(=O)c1cc2c(=O)n3cccc(C)c3nc2s1,-1.3% (inactive),
Cc1ccc(CNc2ccc3c(c2)OCO3)cc1,112% (active),
COc1ccc(-c2nc(N3CCCCCC3)sc2C(=O)c2ccccc2)cc1,0.2% (inactive),
Cc1ccccc1-c1cc(=O)c2c(O)cccc2o1,-1.7% (inactive),
O=C1NC(=O)/C(=C/c2ccccc2OCc2ccccc2)S1,31.6% (inactive),
COc1ccc(NC(=O)C23CC4CC(C2)CC(n2cnc(Br)n2)(C4)C3)c(OC)c1,-1.5% (inactive),
Cc1ccc(Sc2ccc(/C=C3/C(=O)NN(c4ccccc4)C3=O)o2)cc1,9.4% (inactive),
CCN(CC)S(=O)(=O)c1ccc(NC(=S)NC(=O)C2CCC2)cc1,0.1% (inactive),
CCc1ccc(CN(C(=O)COc2c(C)cccc2C)C2CCS(=O)(=O)C2)cc1 (configuration not stated),-0.3% (inactive),
COc1ccc(/C=N\NC(=O)c2ccccc2Br)cc1COc1c(F)c(F)cc(F)c1F,0.6% (inactive),
Oc1[nH]c2ccccc2c1N=Nc1ccc(F)cc1,150% (inactive),

SMILES,inhibition (at 20 µM),inhibition [1]
COC(=O)c1ccc(N)cc1O,-0.9% (inactive),
CCOC(=O)C1CCN(C(=O)c2cc3cc4ccc(OC)cc4nc3o2)CC1,-0.9% (inactive),
CC1=C(C#N)c2nc(N)c(C#N)c(C)c2/C1=C\c1ccc(-c2ccccc2C(=O)O)o1,56.8% (active),
Nc1nnc(SCc2ccc([N+](=O)[O-])cc2)s1,0.4% (inactive),
CC(Sc1ccccc1)C(=O)NCCc1ccccc1 (configuration not stated),0.1% (inactive),
Cc1nonc1NC(=O)CSc1cn[nH]n1,-0.1% (inactive),
CCCN(C(=O)COc1ccc(Cl)cc1Cl)c1c(N)n(Cc2ccccc2)c(=O)[nH]c1=O,5.9% (inactive),
COc1ccc(S(=O)(=O)Nc2cccc(S(=O)(=O)N3CCCCCC3)c2)cc1,2.5% (inactive),
CC1(C)Cc2nc3sc4c(N5CCCC5)nnnc4c3cc2CO1,0.1% (inactive),
CC1=C(C#N)C(=O)N(C2CCS(=O)(=O)C2)C(=O)/C1=C\c1ccc(C)o1 (configuration not stated),101% (active),
Nc1cc(=O)[nH]c(SCC(=O)N2N=C(c3ccc4ccccc4c3)CC2c2ccccc2)n1 (configuration not stated),-0.7% (inactive),
COc1ccc(C)cc1-n1nnnc1SCC1CCCO1 (configuration not stated),1% (inactive),
Cc1[nH]c2ccccc2c1/C=C/c1cc[n+](C)cc1,144% (inactive),
O=C(/C=C\c1ccco1)c1ccc(NC(=O)c2ccco2)cc1,58.2% (inactive),3%
COc1ccccc1-c1ccc(/C=C2\C=CC(=O)O2)o1,70.7% (active),59%
COc1ccc(C=C(c2nc3ccccc3s2)c2nc3ccccc3s2)cc1O,57.6% (active),
CCOC(=O)C1Nc2ccc(Br)cc2C2C=CCC12 (configuration not stated),34.6% (inactive),
COc1cccc(CC(=O)NC2CCCN(Cc3ccc(Cl)cc3)C2)c1 (configuration not stated),-1% (inactive),
CN(CC(=O)Nc1ccc(F)c(F)c1F)c1ncnc2sccc12,0.3% (inactive),
O=c1c2c3c(sc2n(CCN2CCOCC2)c(=O)n1Cc1ccco1)CCCCC3,-0.6% (inactive),
COc1cc(/C=C2\SC(=O)NC2=O)ccc1Oc1ccc([N+](=O)[O-])cc1[N+](=O)[O-],63% (active),
O=C(O)CCCN1C(=O)/C(=C\C(Cl)=C\c2ccccc2)SC1=S,40.3% (inactive),
O=C1c2cccc3c(N4CCCCC4)ccc(c23)C(=O)N1c1cccc(O)c1,148% (inactive),
